Active and inactive are the calls of the source. Cut-off read from the data, not from the text of the source: active = fold change mostly below about -2 (no sharp cut-off); inactive = mostly above about -1.8.

The nature of the test: TERT promoter activity modulators, primary screen, cell-based, luciferase reporter, human (AID 1259240). To be noted: A2780 TERT promoter luciferase reporter, 16 h; at 20 µM, fold versus average of vehicle-only wells.
Take `COc1cc(-c2nc3s/c(=C\c4ccccc4Br)c(=O)n3n2)cc(OC)c1OC`: the fold change is 1.02 (inactive). For `O=C(CSc1nc(-c2ccco2)cc(C(F)(F)F)n1)NCc1cccnc1`, the fold change was -1.4 (inactive). As to `CCc1nnc(NC(=O)CSc2ncnc3ccccc23)s1`, the fold change was 1.11 (inactive). Consider `Cc1nn(-c2nc3ccccc3[nH]2)c(=O)c2ccccc12`, for which the fold change was -14.7 (active). In the case of `O=C(O)c1ccc(CNc2c(N3CCOCC3)c(=O)c2=O)cc1`, the fold change is 1.05 (inactive). Consider `COC(=O)c1cccnc1-n1c(=O)c2cccnc2n(Cc2ccc(C#N)cc2)c1=O`, for which the fold change is -1.61 (inactive). `Cc1ccc2nc(NCc3ccc(F)cc3)c3nncn3c2c1`: the fold change was 1.08 (inactive). For the compound `O=C1N=C(N2CCOCC2)S/C1=C1\C(=O)N(Cc2ccccc2)c2ccccc21`, the fold change is -2.02 (active). For `COc1cccc(C(=O)Cn2c(=O)n(C3CCCC3)c(=O)c3cc(OC)c(OC)cc32)c1`, the fold change was -1.38 (inactive). Consider `Cc1oc2cc(OC(=O)N3CCOCC3)ccc2c(=O)c1Oc1ccccc1Br`, for which the fold change was -1.46 (inactive). `CN(CC(=O)Nc1ccc2c(c1)OCO2)S(=O)(=O)c1ccc2c(c1)c(=O)n(C)c(=O)n2C`: the fold change was -1.32 (inactive). On the same count and under the same terms, in the case of `Cc1cccc(-c2nc3s/c(=C\c4ccc(F)cc4)c(=O)n3n2)c1` it was -1.54 (inactive). The same measure, in the same setting: in the case of `COc1ccc(Br)cc1/C=c1\sc2nc(-c3ccco3)nn2c1=O` it was 1.22 (inactive); in that of `O=C(CN1C(=O)C2(OCCO2)c2ccccc21)c1ccc(F)cc1`, 1.12 (inactive); in that of `CCc1cccc2c1NC(=O)C2(O)CC(=O)c1cccs1` (centres undefined), 1.14 (inactive). On to `Cc1ccc2oc(-c3cc(NC(=O)c4ccc5c(c4)OCCO5)ccc3O)nc2c1`, for which the compound was called active. Turning to `CCc1ccc(N2CC(O)=C(c3nc4ccccc4c(=O)[nH]3)C2=N)cc1`, the result was inactive. Regarding `CCCSc1nnc2c3ccccc3n(CC)c2n1`, the fold change is -1.73 (inactive).

With `O=C(CSc1ncnc2ccccc12)N1CCCc2ccccc21`, the fold change is -1.11 (inactive).

For `COc1ccc(-c2nc3s/c(=C\c4cccc(Cl)c4)c(=O)n3n2)cc1OC`, the fold change is -1.08 (inactive).

As to `CN(C)S(=O)(=O)N(CC(=O)Nc1ccccc1F)c1ccccc1`, the fold change is -1.38 (inactive). As to `CCCc1nnc2n1Nc1nc3ccccc3nc1S2`, the fold change was 1.62 (inactive). On to `COc1ccc(OC(C)c2nc(-c3ccc(OC)cc3)no2)cc1` (centres undefined), for which the fold change is 1.61 (inactive). For `O=C(Nc1cccc(F)c1)C1CCCN(S(=O)(=O)c2cnc[nH]2)C1` (centres undefined), the fold change is 1.26 (inactive).

Regarding `O=c1/c(=C/c2ccco2)sc2nc(-c3ccco3)nn12`, the fold change is -1.71 (inactive). Take `COc1ccc(-c2csc3nc(-c4ccccc4F)oc(=O)c23)cc1OC`: the fold change is -1.03 (inactive).

As for `CCN(CC)C(=O)Nc1ccc2snnc2c1`, the fold change is -1.04 (inactive). With `c1ccc2c(c1)CCN2c1nnc(Cc2ccncc2)c2ccccc12`, the fold change was -1.29 (inactive). Still for that read-out and setting: in the case of `CCOc1ccc(S(=O)(=O)n2c(C)nc3ccccc32)cc1` it was -1.6 (inactive). Turning to `Cc1noc(C(=O)Nc2cccc(Cl)c2)c1Cl`, the fold change was 1.73 (inactive). The same measure, in the same setting: in the case of `CCCC1=NN(C(=O)CSCc2ccccc2Cl)C(O)(C(F)(F)F)C1` (centres undefined) it was -2.03 (active); in that of `Cc1ccc(-n2c(C)c3c(C)nn4cc(C)cc4c3c2C)cc1`, -2.26 (active); in that of `COc1ccc2c(=O)c(Oc3ccc(C)cc3)c(C(F)(F)F)oc2c1`, -1.15 (inactive). `CCOC(=O)Cc1csc(NC(=O)Nc2cccs2)n1`: the fold change was 1.33 (inactive). Regarding `COc1ccccc1-c1c(C)nn2c(N(C)CCC#N)cc(C)nc12`, the fold change is -1.5 (inactive). On the same count and under the same terms, in the case of `COc1ccc(S(=O)(=O)c2cc3ccc(O)cc3oc2=O)cc1OC` it was -1.34 (inactive); in that of `CCc1nc2ccccc2n1CC(O)COc1cccc(OC)c1` (centres undefined), 1.45 (inactive). For `Cc1ccc(-c2cc(N)n(S(=O)(=O)c3cccc([N+](=O)[O-])c3)n2)cc1`, the fold change is 1.05 (inactive).

`COc1ccc(-c2n[nH]c3c2C(c2ccc(Cl)cc2)NC3=O)cc1` (centres undefined): the fold change is -3 (active).

For the origin of these results see PubChem BioAssay AID1259240 (Keith Lab, Institute of Cancer Science, University of …, 2017).
